Screening data (PubChem BioAssay)
S2 tox: reduces viability in counter-screen for ATXN expression inhibitors | S2 cells (HEK-293 line with an ATXN2-luciferase reporter) viability, CellTiter-Fluor protease fluorescence, 24 h | Potency, µM (highest dose often 56.7 µM), actives largely listed as cytotoxic | actives 0.49% (n = 400,000) | AID 651635; further: potency means the concentration at half of the fitted maximal effect; nearly all actives have a fitted effect of over 40% in size
TGFb inhibitor: TGF-b pathway inhibition; HepG2 CAGA-GFP TGF-b/SMAD3 reporter, GFP fluorescence, 18 h; TGF-beta stimulated, 500 pg/mL final; actives 1.2% (n = 410,000); Potency, µM (doses to about 46.1 µM), inactives show at the highest dose activity, negative = inhibition, most hits filed as inhibitors; AID 588855; further: potency means the concentration at half of the fitted maximal effect; on the % scale 0 is the no-effect control and ±100 the full control effect; nearly all actives have a fitted effect of over 65% in size
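Inhibition of TGF-beta-driven CAGA-GFP reporter expression in HEPG2 cells is measured by cellular GFP fluorescence after 18 h stimulation with 500 pg/mL recombinant TGF-beta in 1% FBS medium at 37 degrees C.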
HepG2 tox: counter-screen for TGF-b inhibitors: cytotoxicity in HepG2 cells; HepG2 CAGA-GFP viability, ATP luminescence, 18 h; Potency, µM (top dose mostly 46.1 µM), without a hit: top-dose activity change, negative = cytotoxicity, most hits filed as cytotoxic; actives 0.76% (n = 410,000); AID 588856; further: potency means the concentration at half of the fitted maximal effect
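CellTiter-Glo luminescence gave cytotoxicity after 18 hours at 37 degrees C. The cells were HepG2 CAGA-GFP in 1% FBS DMEM, stimulated with 500 pg/mL TGF-beta after compound addition. %Activity was normalised to no-cell wells (complete cell-killing) and DMSO (no toxicity), and curves were fitted and classified.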
ATXN2 expr inh: reduces ATXN2 reporter expression in HEK-293 cells; HEK-293 ATXN2-luciferase reporter, luminescence, 24 h; Potency, µM (doses to about 57 µM), inactives show at the top dose activity change, negative = inhibition, hits mostly inhibitors; actives 0.72% (n = 360,000); AID 1745845; further: potency means the concentration at half of the fitted maximal effect; on the % scale 0 is the no-effect control and ±100 the full control effect; nearly all actives have a fitted effect of over 55% in size
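ATXN2-luciferase reporter cells (luciferase flanked by upstream and downstream ATXN2 gene portions) were treated 24 h at 37 °C with compounds at up to 57 uM. SteadyGlo luminescence gave expression; GF-AFC fluorescence gave viability.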
LDHA block: blocks human lactate dehydrogenase A | P00338 | purified LDHA, NADH/diaphorase-resazurin fluorescence; stronger effect = lower value | activity change, % (values are at about 110 or 230 µM) | actives 0.15% (n = 480,000) | AID 1347041; in the data active means activity change below about -30%; inconclusive means mostly about -25% to -30%;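 further: plate controls were DMSO wells for no effect and wells without enzyme for full effect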
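Human LDH5 (2 nM) was incubated with 0.06 mM NADH and 0.2 mM pyruvate for 5 min at room temperature in Tris pH 7.4. Remaining NADH was coupled through diaphorase/resazurin, and resorufin fluorescence was read at 0 and 20 min.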
IDH1 R132H inh: human IDH1 R132H inhibition; actives 0.093% (n = 390,000); IDH1-R132H enzyme, NADPH consumption, diaphorase/resazurin fluorescence; Potency, µM (top dose mostly 76.6 µM), for inactives: top-dose activity change, negative = inhibition, actives largely listed as inhibitors; O75874; further: potency means the concentration at half of the fitted maximal effect; on the % scale 0 is the no-effect control and ±100 the full control effect; nearly all actives have a fitted effect of over 65% in size
Target sequence (O75874 whole entry R132H, stated change not applied): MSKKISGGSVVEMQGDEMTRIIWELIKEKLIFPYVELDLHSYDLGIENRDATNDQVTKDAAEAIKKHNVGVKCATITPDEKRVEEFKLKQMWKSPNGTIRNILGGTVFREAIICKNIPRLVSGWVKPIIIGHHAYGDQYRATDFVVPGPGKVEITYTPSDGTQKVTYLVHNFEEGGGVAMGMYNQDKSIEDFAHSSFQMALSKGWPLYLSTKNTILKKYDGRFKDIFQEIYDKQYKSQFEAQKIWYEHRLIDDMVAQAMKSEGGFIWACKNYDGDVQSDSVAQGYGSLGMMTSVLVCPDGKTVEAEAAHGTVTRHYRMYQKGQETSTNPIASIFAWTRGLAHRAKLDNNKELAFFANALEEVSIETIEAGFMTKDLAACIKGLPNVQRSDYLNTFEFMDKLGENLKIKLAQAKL
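IDH1-R132H (0.5 ug/mL dispensed) in pH 7.5 Tris buffer was preincubated 30 min with compound, then given a substrate mix of 0.016 mM NADPH and 2 mM alpha-KG for 80 min at room temperature; remaining NADPH was read by diaphorase/resazurin fluorescence.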
Resorufin autofl: interferes with resorufin fluorescence in IDH1 counter-screen | shares compounds with IDH1 R132H inh | Resorufin detection reagent fluorescence interference, cell-free | inhibition of signal, % at 51.2 µM | 750 tested, under 10 active | AID 623980;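 further: 0% = wells with normal resorufin and full inhibition = wells lacking resorufin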
IDH1 WT: selectivity of mutant IDH1 inhibitors: human wild-type IDH1. AID 623995. shares compounds with IDH1 R132H inh. actives 9% (n = 750). WT IDH1 enzyme, NADPH diaphorase/resazurin fluorescence. Potency, µM (titrated, usually from 115 µM), inactives show at the highest dose activity change, negative = inhibition, actives largely listed as inhibitors;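 further: potency means the concentration at half of the fitted maximal effect; 0% = full WT IDH1 enzyme control and full inhibition = no enzyme wells; nearly all actives have a fitted effect of over 55% in size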
Target sequence (O75874 whole entry, looked up): as the sequence (O75874 whole entry R132H, stated change not applied) above, with H132R counted along it
IDH1 R132H conf: mutant IDH1 (human) inhibition, confirmed | IDH1 R132H enzyme, NADPH diaphorase/resazurin fluorescence | Potency, µM (top dose mostly 76.6 µM), for the others: at the highest dose activity change, negative = inhibition, hits mostly inhibitors | AID 624002 | actives 83% (n = 750) | shares compounds with IDH1 R132H inh; further: potency means the concentration at half of the fitted maximal effect; nearly all actives have a fitted effect of over 50% in size
Active calls of the source: *; [ ] = dose if it differs, or a comment. An excerpt weighted towards active compounds, which were near 2.2% of everything screened. Unless noted, the call rests on the fitted dose curve; in most records, active means well fitted curve in the direction sought with a large enough effect; inconclusive means small, poorly fitted or top-dose-only effect, or another doubt; inactive means no such curve, though single readings can be large; an effect the other way counts as inactive or inconclusive.

Cc1ccc(S(=O)(=O)N(C)C)cc1NC(=S)NCCCn1ccnc1 was read as S2 tox inactive, TGFb inhibitor -2%, HepG2 tox -15%, LDHA block -6 and IDH1 R132H inh 7%.
Screening COc1ccc(Br)cc1/C=N/NC(=O)c1nc(-c2ccccc2)n2c1CCCCC2 returned S2 tox inactive, TGFb inhibitor -18%, HepG2 tox -14%, ATXN2 expr inh -2%, LDHA block -1, IDH1 R132H inh inconclusive, Resorufin autofl 3, IDH1 WT 1% and IDH1 R132H conf inconclusive.
Cc1ccc(N2C(=O)CCSC23C(=O)N(Cc2ccccc2)c2ccccc23)cc1F (configuration not stated) was read as TGFb inhibitor inconclusive, HepG2 tox -61%, LDHA block -5, IDH1 R132H inh 22µM*, Resorufin autofl -7, IDH1 WT -18% and IDH1 R132H conf 25µM*.
`Cn1c(=S)c2[nH]c(SCCC(C)(C)C)nc2n(C)c1=O` gave S2 tox inactive, TGFb inhibitor inconclusive, HepG2 tox -33%, ATXN2 expr inh -30%, LDHA block -6 and IDH1 R132H inh 3%.
CC(=O)SC1CC(=O)N(c2ccc(C(C)(C)C)cc2)C1=O (configuration not stated) was read as S2 tox inactive, TGFb inhibitor -1%, HepG2 tox -15%, ATXN2 expr inh 12%, LDHA block -8, IDH1 R132H inh inconclusive, Resorufin autofl 3, IDH1 WT 2% and IDH1 R132H conf 22µM*.
`CCc1cccc(C)c1Nc1c(-c2ccc(N(C)C)cc2)nc2cnccn12` gave S2 tox inconclusive, TGFb inhibitor 16µM*, HepG2 tox 16µM*, ATXN2 expr inh inconclusive, LDHA block 7, IDH1 R132H inh 32µM*, Resorufin autofl -9, IDH1 WT -7% and IDH1 R132H conf 16µM*.
O=C(COc1ccc(S(=O)(=O)N2CCOCC2)cc1Cl)NC1CCCCC1 was read as S2 tox inactive, TGFb inhibitor inconclusive, HepG2 tox -3%, ATXN2 expr inh -10%, LDHA block -9 and IDH1 R132H inh 1%.
For N#CC1=C2N=C(N)c3ccccc3N2C2=C(C(=O)CCC2)C1c1ccc(F)cc1 (configuration not stated) the results were S2 tox inconclusive, TGFb inhibitor -16%, HepG2 tox -15%, LDHA block -13, IDH1 R132H inh inconclusive, Resorufin autofl -3, IDH1 WT -1% and IDH1 R132H conf inconclusive.
O=C(CCl)N1CCN(S(=O)(=O)c2ccc3ccccc3c2)CC1 was read as TGFb inhibitor inconclusive, HepG2 tox inactive, ATXN2 expr inh inconclusive, LDHA block -4, IDH1 R132H inh 52µM*, Resorufin autofl 4, IDH1 WT -9% and IDH1 R132H conf 20µM*.
`COc1ccc(C2C(C#N)=C(SCC(=O)Nc3ccc(C)cc3)NC3=C2C(=O)CC(C)(C)C3)cc1` (configuration not stated) gave S2 tox inconclusive, TGFb inhibitor inconclusive, HepG2 tox -7%, ATXN2 expr inh -24%, LDHA block -5, IDH1 R132H inh 13µM*, Resorufin autofl -4, IDH1 WT 8% and IDH1 R132H conf 7.1µM*.
`Cc1ccc(C)c(SCC(=O)OC/C(O)=C(\C#N)c2nc3ccccc3[nH]2)c1` gave S2 tox inconclusive, TGFb inhibitor -10%, HepG2 tox -17%, ATXN2 expr inh -19%[11.3 µM], LDHA block 1 and IDH1 R132H inh 8%.
`CCCCCCCCCCCCCCCC[n+]1ccc(/C=C/c2c[nH]c3ccccc23)c2ccccc21` gave TGFb inhibitor inconclusive and HepG2 tox -46%.
CCOC(=O)c1c(CSc2ccccc2)n(C)c2cc(Br)c(O)c(CN(C)C)c12 was read as S2 tox inactive, TGFb inhibitor inconclusive, HepG2 tox -25%, ATXN2 expr inh inconclusive, LDHA block 0 and IDH1 R132H inh 6%.
Screening Cn1cc(S(=O)(=O)c2ccccc2)c(=O)c2cc(F)c(N3CCCCCC3)cc21 returned TGFb inhibitor inconclusive, HepG2 tox -16%, LDHA block 3, IDH1 R132H inh 40µM*, Resorufin autofl 3, IDH1 WT 3% and IDH1 R132H conf 14µM*.
For Cc1ccc(C)c(S(=O)(=O)c2cn(C)c3cc(N4CCCCC4C)c(F)cc3c2=O)c1 (configuration not stated) the results were TGFb inhibitor 1%, HepG2 tox 5%, LDHA block 8, IDH1 R132H inh inconclusive, Resorufin autofl 4, IDH1 WT 3% and IDH1 R132H conf 16µM*.
N#CC1=C(N)C(C#N)(C#N)C(c2cccnc2)C2COCC=C12 (configuration not stated) was read as S2 tox inactive, TGFb inhibitor 20%, HepG2 tox 5%, ATXN2 expr inh -1%, LDHA block -5, IDH1 R132H inh inconclusive, Resorufin autofl 4, IDH1 WT 47% and IDH1 R132H conf 40µM*.
